From PubChem BioAssay (NCATS)
Inconclusive results are not listed. The source made the active and inactive calls. The call rests on the fitted dose curve; in most records, active means well fitted inhibition curve with a large enough effect; inconclusive means small, poorly fitted or top-dose-only effect; inactive means flat fitted curve, though single readings scatter.

How the values were obtained:
Assay in all cases: qHTS profiling for inhibitors of Plasmodium falciparum proliferation (AID 504749); further: nearly all actives have a fitted effect of over 60% in size;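 on activity, negative = inhibition: 0% = DMSO vehicle and full inhibition = artemisinin control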
Details in all cases: P. falciparum in erythrocytes, SYBR Green DNA, 72 h; series mostly up to 28.7 µM
[1] = tested on: FAB9
Procedure, shortened: (§1)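 SYBR Green fluorescence of parasite DNA, read after lysis and overnight dark incubation, measured growth over 72 h in erythrocyte culture at 0.3% parasitemia and 2.5% hematocrit. Data normalised to DMSO and 0.29 uM artemisinin, with plate-drift correction.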

[2] = tested on: GB4
Procedure, shortened: as §1

[3] = tested on: HB3
Procedure, shortened: as §1

[4] = tested on: ICS
Procedure, shortened: as §1

[5] = tested on: JCK
Procedure, shortened: as §1

[6] = tested on: N140
Procedure, shortened: as §1

[7] = tested on: P93_24
Procedure, shortened: as §1

[8] = tested on: P94_40
Procedure, shortened: as §1

[9] = tested on: PAD
Procedure, shortened: as §1

[10] = tested on: PC15
Procedure, shortened: as §1
Potency means the concentration at half of the fitted maximal effect.

c1ccc2c(c1)sc1ccccc12
inactive: Potency [1] | Potency [2] | Potency [3] | Potency [4] | Potency [5] | Potency [6] | Potency [7] | Potency [8] | Potency [9] | Potency [10]

NCCc1ccc(O)cc1
inactive: Potency [1] | Potency [2] | Potency [3] | Potency [4] | Potency [5] | Potency [6] | Potency [7] | Potency [8] | Potency [9] | Potency [10]

CCOC(=O)CC(SP(=S)(OC)OC)C(=O)OCC (stereo unspecified)
inactive: Potency [1] | Potency [2] | Potency [3] | Potency [4] | Potency [5] | Potency [6] | Potency [7] | Potency [8] | Potency [9] | Potency [10]

CCCCC/C=C\C/C=C\C/C=C\C/C=C\CCCC(=O)NCC(=O)O
inactive: activity, negative = inhibition [1] 0.295% [at 2.67 µM] | activity, negative = inhibition [2] 5.94% [at 2.67 µM] | activity, negative = inhibition [3] -4.91% [at 2.67 µM] | activity, negative = inhibition [4] -4.84% [at 2.67 µM] | activity, negative = inhibition [5] 0.614% [at 2.67 µM] | activity, negative = inhibition [6] -7.13% [at 2.67 µM] | activity, negative = inhibition [7] -5.2% [at 2.67 µM] | activity, negative = inhibition [8] -8.27% [at 2.67 µM] | activity, negative = inhibition [9] 4.88% [at 2.67 µM] | activity, negative = inhibition [10] 6.96% [at 2.67 µM]

NNc1ccccc1
inactive: Potency [1] | Potency [2] | Potency [3] | Potency [4] | Potency [5] | Potency [6] | Potency [7] | Potency [8] | Potency [9] | Potency [10]

O=C1OC(c2ccc(O)c(S(=O)(=O)O)c2)(c2ccc(O)c(S(=O)(=O)O)c2)c2c(Br)c(Br)c(Br)c(Br)c21
inactive: Potency [1] | Potency [2] | Potency [3] | Potency [4] | Potency [5] | Potency [6] | Potency [7] | Potency [8] | Potency [9] | Potency [10]

CCC1(CC)C(=O)C=CNC1=O
inactive: Potency [1] | Potency [2] | Potency [3] | Potency [4] | Potency [5] | Potency [6] | Potency [7] | Potency [8] | Potency [9] | Potency [10]

Oc1ccc(Cl)cc1
inactive: Potency [1] | Potency [2] | Potency [3] | Potency [4] | Potency [5] | Potency [6] | Potency [7] | Potency [8] | Potency [9] | Potency [10]

O=C1Nc2ccc(Cl)cc2C(c2ccccc2)=NC1O (stereo unspecified)
inactive: Potency [1] | Potency [2] | Potency [3] | Potency [4] | Potency [5] | Potency [6] | Potency [7] | Potency [8] | Potency [9] | Potency [10]

CN1C(=O)CCS(=O)(=O)C1c1ccc(Cl)cc1 (stereo unspecified)
inactive: Potency [1] | Potency [2] | Potency [3] | Potency [4] | Potency [5] | Potency [6] | Potency [7] | Potency [8] | Potency [9] | Potency [10]

C[C@](O)(CS(=O)(=O)c1ccc(F)cc1)C(=O)Nc1ccc(C#N)c(C(F)(F)F)c1
inactive: Potency [1] | Potency [2] | Potency [3] | Potency [4] | Potency [5] | Potency [6] | Potency [7] | Potency [8] | Potency [9] | Potency [10]

C[C@]12CC[C@@H]3c4ccc(OC(=O)N(CCCl)CCCl)cc4CC[C@H]3[C@@H]1CC[C@@H]2O
inactive: Potency [1] | Potency [2] | Potency [3] | Potency [4] | Potency [5] | Potency [6] | Potency [7] | Potency [8] | Potency [9] | Potency [10]

Clc1cccc(SC2CCNCC2)n1
inactive: Potency [1] | Potency [2] | Potency [3] | Potency [4] | Potency [5] | Potency [6] | Potency [7] | Potency [8] | Potency [9] | Potency [10]

CN1C(=O)NC(=O)C(C)(C2=CCCCC2)C1=O (stereo unspecified)
inactive: Potency [1] | Potency [2] | Potency [3] | Potency [4] | Potency [5] | Potency [6] | Potency [7] | Potency [8] | Potency [9] | Potency [10]

Nc1ccccc1C(=O)O
inactive: Potency [1] | Potency [2] | Potency [3] | Potency [4] | Potency [5] | Potency [6] | Potency [7] | Potency [8] | Potency [9] | Potency [10]

O=C(O)CCCc1ccc(N(CCCl)CCCl)cc1
inactive: Potency [1] | Potency [2] | Potency [3] | Potency [4] | Potency [5] | Potency [6] | Potency [7] | Potency [8] | Potency [9] | Potency [10]

O=C(Nc1ccc(Br)cc1)c1cc(Br)cc(Br)c1O
inactive: Potency [1] | Potency [2] | Potency [3] | Potency [4] | Potency [5] | Potency [6] | Potency [7] | Potency [8] | Potency [9] | Potency [10]

CCC1(c2ccccc2)C(=O)N(COC)C(=O)N(COC)C1=O
inactive: Potency [1] | Potency [2] | Potency [3] | Potency [4] | Potency [5] | Potency [6] | Potency [7] | Potency [8] | Potency [9] | Potency [10]

CCCC(C)(COC(N)=O)COC(N)=O
inactive: Potency [1] | Potency [2] | Potency [3] | Potency [4] | Potency [5] | Potency [6] | Potency [7] | Potency [8] | Potency [9] | Potency [10]

COc1c2c(cc3c1OCO3)CCN(C)C2
inactive: Potency [1] | Potency [2] | Potency [3] | Potency [4] | Potency [5] | Potency [6] | Potency [7] | Potency [8] | Potency [9] | Potency [10]

CN1C(=O)COc2c(C(=O)NC3CN4CCC3CC4)cc(Cl)cc21 (stereo unspecified)
inactive: Potency [1] | Potency [2] | Potency [3] | Potency [4] | Potency [5] | Potency [6] | Potency [7] | Potency [8] | Potency [9] | Potency [10]

CC(C)=CC1C(C(=O)OCN2C(=O)C3=C(CCCC3)C2=O)C1(C)C (stereo unspecified)
inactive: Potency [1] | Potency [2] | Potency [3] | Potency [4] | Potency [5] | Potency [6] | Potency [7] | Potency [8] | Potency [9] | Potency [10]

O=P1(N(CCCl)CCCl)NCCCO1 (stereo unspecified)
inactive: Potency [1] | Potency [2] | Potency [3] | Potency [4] | Potency [5] | Potency [6] | Potency [7] | Potency [8] | Potency [9] | Potency [10]

CN1C(=O)C(O)N=C(c2ccccc2)c2cc(Cl)ccc21 (stereo unspecified)
inactive: Potency [1] | Potency [2] | Potency [3] | Potency [4] | Potency [5] | Potency [6] | Potency [7] | Potency [8] | Potency [9] | Potency [10]

CN1C[C@H](C(=O)N[C@]2(C)O[C@@]3(O)[C@@H]4CCCN4C(=O)[C@H](Cc4ccccc4)N3C2=O)C=C2c3cccc4[nH]cc(c34)C[C@H]21
active: Potency [1] 6310 nM | Potency [2] 1690 nM | Potency [3] 447 nM | Potency [4] 39.8 nM | Potency [5] 7080 nM | Potency [6] 282 nM | Potency [7] 398 nM | Potency [8] 251 nM | Potency [9] 199 nM | Potency [10] 794 nM

Nc1nc(N)nc(NC2CC2)n1
inactive: Potency [1] | Potency [2] | Potency [3] | Potency [4] | Potency [5] | Potency [6] | Potency [7] | Potency [8] | Potency [9] | Potency [10]

CCCCCCC(=O)CCCCCC/C=C/C[C@@H](O)[C@H](O)[C@@](N)(CO)C(=O)O
inactive: Potency [1] | Potency [2] | Potency [3] | Potency [4] | Potency [5] | Potency [6] | Potency [7] | Potency [8] | Potency [9] | Potency [10]

CNC(C)(C)Cc1ccccc1
inactive: Potency [1] | Potency [2] | Potency [3] | Potency [4] | Potency [5] | Potency [6] | Potency [7] | Potency [8] | Potency [9] | Potency [10]

COP(=S)(OC)Oc1ccc(S(=O)(=O)N(C)C)cc1
inactive: Potency [1] | Potency [2] | Potency [3] | Potency [4] | Potency [5] | Potency [6] | Potency [7] | Potency [8] | Potency [9] | Potency [10]

O=c1oc2ccccc2c(O)c1Cc1c(O)c2ccccc2oc1=O
inactive: Potency [1] | Potency [2] | Potency [3] | Potency [4] | Potency [5] | Potency [6] | Potency [7] | Potency [8] | Potency [9] | Potency [10]

CC(C)c1cccc(C(C)C)c1O
inactive: Potency [1] | Potency [3] | Potency [4] | Potency [5] | Potency [6] | Potency [7] | Potency [8] | Potency [9] | Potency [10]

C[C@]12CCC(=O)C=C1CC[C@@H]1[C@@H]2CC[C@]2(C)C(=O)CC[C@@H]12
inactive: Potency [1] | Potency [2] | Potency [3] | Potency [4] | Potency [5] | Potency [6] | Potency [7] | Potency [8] | Potency [10]

CN1CCC(O)(c2ccc(F)cc2)C(C(=O)c2ccc(F)cc2)C1 (stereo unspecified)
inactive: Potency [1] | Potency [2] | Potency [3] | Potency [4] | Potency [5] | Potency [6] | Potency [8] | Potency [9] | Potency [10]

CCCCCCCCCC(=O)O[C@H]1CC[C@H]2[C@@H]3CCC4=CC(=O)CC[C@@H]4[C@H]3CC[C@]12C
inactive: Potency [1] | Potency [2] | Potency [3] | Potency [5] | Potency [6] | Potency [7] | Potency [8] | Potency [9] | Potency [10]

COc1ccc2c(c1OC)C(=O)O[C@H]2[C@@H]1c2cc3c(cc2CCN1C)OCO3
inactive: Potency [2]

Clc1ccc(C(c2ccc(Cl)cc2)C(Cl)(Cl)Cl)cc1
inactive: Potency [1] | Potency [3] | Potency [5] | Potency [7] | Potency [10]

CC(C)(C)NCC(O)c1ccccc1Cl (stereo unspecified)
active: Potency [2] 13500 nM | Potency [4] 7080 nM | Potency [8] 11200 nM
inactive: Potency [1] | Potency [5]

CCC(C)(C)c1ccc(O)cc1
inactive: Potency [1] | Potency [2] | Potency [3] | Potency [4] | Potency [5] | Potency [6] | Potency [7] | Potency [8] | Potency [9] | Potency [10]

COC(=O)C(c1ccccc1)C1CCCCN1 (stereo unspecified)
inactive: Potency [1] | Potency [3] | Potency [4] | Potency [5] | Potency [6] | Potency [7] | Potency [8] | Potency [9] | Potency [10]

NC(=O)CS(=O)C(c1ccccc1)c1ccccc1 (stereo unspecified)
inactive: Potency [1] | Potency [2] | Potency [3] | Potency [4] | Potency [5] | Potency [6] | Potency [7] | Potency [8] | Potency [9] | Potency [10]

Clc1ccc2c(c1)C(c1ccccc1)=NCc1nncn1-2
inactive: Potency [1] | Potency [2] | Potency [3] | Potency [4] | Potency [5] | Potency [6] | Potency [7] | Potency [8] | Potency [9] | Potency [10]

CN1C(=O)CC(=O)N(c2ccccc2)c2cc(Cl)ccc21
inactive: Potency [1] | Potency [2] | Potency [3] | Potency [4] | Potency [5] | Potency [6] | Potency [7] | Potency [8] | Potency [9] | Potency [10]
